Measurements from PubChem BioAssay (NCI).
About 79,000 compounds went through this panel and 15% of them were active in at least one assay; those are over-represented in the sample as a whole. No stated cut-off is given here; in the data, active means growth inhibition above about 70%; inactive means the rest.

Experiments:
[1] = NCI Yeast Anticancer Drug Screen. Data for the rad50 strain (AID 155);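 further: 0% = growth of vehicle-only cultures of the same strain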; settings: S. cerevisiae rad50 strain growth inhibition; at 50.0 µM; hits give high values
Summary of the method: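 Relative growth inhibition (compound vs vehicle) was measured in yeast with a defined repair-gene alteration.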

[2] = NCI Yeast Anticancer Drug Screen. Data for the mec2-1 strain (AID 157); settings: S. cerevisiae mec2-1 strain, at 50.0 µM, hits give high values
Summary of the method: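 Each compound was tested on mec2-1 yeast, a strain altered in DNA damage repair or cell cycle control. Growth inhibition is reported relative to vehicle.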

[3] = NCI Yeast Anticancer Drug Screen. Data for the sgs1 mgt1 strain (AID 161);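 further: 0% = growth of cultures given vehicle only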; settings: S. cerevisiae sgs1 mgt1 strain, at 50.0 µM, hits give high values
Summary of the method: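 Test agents were incubated with a DNA-repair-mutant yeast strain. Growth was then read and compared against vehicle-treated controls.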

[4] = NCI Yeast Anticancer Drug Screen. Data for the cln2 rad14 strain (AID 165);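 further: 0% = growth equal to vehicle treated cultures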; settings: S. cerevisiae cln2 rad14 strain, at 50.0 µM, hits give high values
Summary of the method: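 Test compounds were added to cln2 rad14 yeast cultures; inhibition of growth was then determined by comparison with vehicle treatment.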

[5] = NCI Yeast Anticancer Drug Screen. Data for the bub3 strain (AID 167); settings: S. cerevisiae bub3 mutant strain, at 50.0 µM, hits give high values
Summary of the method: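 Screening used yeast with an engineered genetic alteration affecting cell cycle control. Compound-exposed cultures were compared with vehicle cultures, and reduced growth was taken as inhibition.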

[6] = NCI Yeast Anticancer Drug Screen. Data for the mlh1 rad18 strain (AID 175); settings: S. cerevisiae mlh1 rad18 strain growth inhibition; at 50.0 µM; hits give high values
Summary of the method: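 Inhibition values reflect reduced growth of mutant yeast versus vehicle-treated controls following compound exposure; the mutations affect DNA damage repair.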

Measured: growth inhibition

CCCCC(CC)CNCC(CC)CCCC (stereo unspecified)
inactive: [1] 33.8% | [2] 45.5% | [3] 14.8% | [4] 40.6% | [5] 5.5% | [6] 26.1%

COC(=O)C(=O)C(C(=O)C(=O)Nc1cc([N+](=O)[O-])ccc1[N+](=O)[O-])c1nc2ccc(C(=O)c3ccccc3)cc2[nH]c1=O (stereo unspecified)
inactive: [1] 29.7% | [2] 15.8% | [3] 4.1% | [4] -16.1% | [5] 40.6% | [6] 18.9%

O=C(c1ccccc1)C(O)(c1ccccc1)C1CCCC/C1=N\N(c1ccccc1)c1ccccc1 (stereo unspecified)
inactive: [1] 37% | [2] 31.4% | [3] 29.9% | [4] 32.7% | [5] -20.4% | [6] 37.3%

CC(C)CCC(=S)N1CCN(c2ccccc2)CC1
inactive: [1] -0.4% | [2] 7.25% | [3] 2.2% | [4] -45.1% | [5] 2.05% | [6] -17.4%

CNc1ccc(Oc2ccccc2)cc1[N+](=O)[O-]
inactive: [1] -2.2% | [2] 6.4% | [3] -11.3% | [4] -34.6% | [5] -9.9% | [6] -11%

COc1cc(C2OCC3C(c4ccc(O)c(OC)c4)OCC23)ccc1O (stereo unspecified)
inactive: [1] 6% | [2] -20.4% | [3] 10.9% | [4] 23.4% | [5] 0.2% | [6] 14.6%

Cc1no[n+]([O-])c1NC(=O)OCc1ccccc1
inactive: [1] -1.8% | [2] -11% | [3] -2.6% | [4] -37.8% | [5] -15.3% | [6] 6.9%

CCCCOCCOCCO
inactive: [1] -18.2% | [2] -21.6% | [3] -15.7% | [4] -14.7% | [5] 1.45% | [6] 1.5%

CSc1c(C#N)c2c(Cl)ncnc2n1C(C)=O
inactive: [1] 1.7% | [2] 14.3% | [3] 9.95% | [4] -71.5% | [5] -7.5% | [6] 5.35%

O=C(NNS(=O)(=O)c1ccccc1)c1cccc([N+](=O)[O-])c1
inactive: [1] -0.95% | [2] -18.8% | [3] 7.25% | [4] 8.2% | [5] 5% | [6] -11.4%

O=P(O)(O)c1ccc(Oc2ccccc2)cc1
inactive: [1] -8.6% | [2] 1.35% | [3] -4.1% | [4] -22.2% | [5] 5.45% | [6] -2.85%

Cc1ccc(Nc2nnc(-c3ccc4c(c3)OCO4)o2)c(C)c1
inactive: [1] 22.8% | [2] 1.6% | [3] -4.4% | [4] -2.15% | [5] -4% | [6] 14.8%

NC(=O)c1ncnc2nc[nH]c12
inactive: [1] -14.2% | [2] -42.5% | [3] -9% | [4] -29.1% | [5] -20.4% | [6] -10.6%

CC1CC=C2CCCCC2(C)C1C (stereo unspecified)
inactive: [1] 8.7% | [2] 13.7% | [3] 16.2% | [4] -30.9% | [5] -40.6% | [6] 3.7%

CC1=NN2C(c3ccc(C)cc3)=CSC2=NC(C)(C)C1
inactive: [1] 20.6% | [2] -1.45% | [3] 2.45% | [4] 19.8% | [5] 5% | [6] -1.1%

c1ccc(C(CCN2CC3CCC(CC3)C2)c2ccccc2)cc1
inactive: [1] 14.6% | [2] -21.4% | [3] -17.9% | [4] -22.6% | [5] -21.9% | [6] 22.6%

CC(=O)NC1(C#N)c2ccccc2-c2ccccc21
inactive: [1] 18.6% | [2] 4.2% | [3] 18.9% | [4] 9.3% | [5] 5.25% | [6] 4.55%

CCOC(=O)Cn1c(=O)c2nc(SC)sc2n(-c2ccccc2)c1=O
inactive: [1] -19.9% | [2] 10.8% | [3] -37.1% | [4] 6.9% | [5] -1.45% | [6] 9.4%

CCOC(=O)C(=CNc1cc(C(F)(F)F)ccc1N1CCOCC1)C(=O)OCC
inactive: [1] -1.4% | [2] -15.2% | [3] -9.5% | [4] 18.6% | [5] 2.25% | [6] -0.1%

O=C(O)/C=C/c1ccccc1C(=O)O
inactive: [1] 11.3% | [2] -4.3% | [3] 4.05% | [4] -13.2% | [5] -11.4% | [6] 6.05%

OCC1NC(CO)C(O)C1O (stereo unspecified)
inactive: [1] 6.5% | [2] 8.1% | [3] 6.5% | [4] 1.05% | [5] 9.2% | [6] 11.2%
